ChEMBL document CHEMBL1201862, “PubChem BioAssay data set” (2004)
The campaign covered roughly 56,000 sequences. About 4,300 (7.7%) were called active. No stated cut-off is given here; in the data, active = GI50 up to about 1.1 µM and inactive = higher. The list is a sample of the results. Potency and affinity values are given separately.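 Cells were grown in 96-well plates and exposed to each compound for 48 hours at five concentrations; endpoints were interpolated linearly between bracketing concentrations, or set to the highest concentration if not reached. Abbreviation: GI50, concentration required for 50% inhibition of growth.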

tested on: OVCAR-3; experiment: NCI tumour cell line growth inhibition, 48 h

| Substance | GI50 |
| --- | --- |
| [Bis(aminomethyl)dimethylsilane]dichloroplatinum (II), CHEMBL2146201 | 30.5 µM |
| [Bis(aminomethyl)pentamethylenesilane]dichloropaltinum(II), CHEMBL2146202 | 6.5 µM |
| [Bis(aminomethyl)dimethylsilane]tetrachloroplatinum(IV), CHEMBL2146190 | 7.29 µM |
| cis-Bis[[(trimethylsilyl)methyl]amino]tetrachloroplatinum(IV), CHEMBL2146191 | 2.99 µM |
| [Bis(aminomethyl)pentamethylenesilane]tetrachloropaltinum(IV), CHEMBL2146204 | 4.56 µM |
| [Bis(aminomethyl)tetramethylenesilane]dichloropaltinum(II), CHEMBL2146205 | 32.5 µM |
| [Bis(aminomethyl)tetramethylenesilane]tetrachloropaltinum(IV), CHEMBL2146189 | 13.1 µM |
| CISPLATIN, CHEMBL11359 | 2.67 µM |
| [Bis(aminomethyl)diethylsilane]tetrachloroplatinum(IV), CHEMBL2146203 | 6.11 µM |
| [Bis(aminomethyl)ethylmethylsilane]tetrachloroplatinum(IV), CHEMBL2146192 | 4.43 µM |
| mu-(1,7-nanodiamine-N,N')bis-(cis-aminedichloroplatimum (II)), CHEMBL2146215 | 29 µM |
